Reference: paper PMC7819943, “Rice protein-binding microarrays: a tool to detect cis-acting elements near promoter regions in rice”
Over roughly 39,000 sequences, “fluorescence intensity (a.u.)” has its median near 4,300; the highest 2% begin near 39,000. Many of the other results were omitted from the sample, so the highest values are more common in it than they were.

Target: T1, OsSMF1 (Oryza sativa, UniProt Q6ZLB0 1-436)
T1 sequence: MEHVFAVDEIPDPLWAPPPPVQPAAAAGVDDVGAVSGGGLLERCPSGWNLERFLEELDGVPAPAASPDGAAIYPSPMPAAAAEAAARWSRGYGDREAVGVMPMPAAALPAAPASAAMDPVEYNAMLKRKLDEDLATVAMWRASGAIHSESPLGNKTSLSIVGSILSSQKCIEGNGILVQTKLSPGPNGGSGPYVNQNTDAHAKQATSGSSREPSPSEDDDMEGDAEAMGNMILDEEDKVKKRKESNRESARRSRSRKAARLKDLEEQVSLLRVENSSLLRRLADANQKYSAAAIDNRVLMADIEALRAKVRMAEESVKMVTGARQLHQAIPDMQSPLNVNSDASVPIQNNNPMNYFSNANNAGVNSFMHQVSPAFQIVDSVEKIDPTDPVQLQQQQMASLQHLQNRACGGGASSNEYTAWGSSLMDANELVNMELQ
Assay: protein-binding microarray (RPBM); PBS, 2% BSA, 51.3 ng/ul salmon testes DNA, 50 uM zinc acetate, 200 nM TF, 25 C, 1 h; high values mean tight binding
Conditions: protein: recombinant; tags: N-terminal polyhistidine and DsRed monomer fusion (pET32a); chain copies: 2; label: CyDye5-dUTP incorporated in the synthesized complementary strand; 3' TTTTT single-stranded linker to array surface; dsDNA, one strand shown
How it was run: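 Transcription factors were made in E. coli BL21-CodonPlus as N-terminal fusions to a polyhistidine tag and DsRed, then purified on Ni–NTA. After primer extension with Cy5-dUTP and blocking with 2% BSA, a custom Agilent array was exposed for 1 h at 25 °C to 200 nM protein in PBS, 2% BSA, salmon testes DNA and 50 µM zinc acetate. Washed arrays were scanned on an Axon 4000B, and the binding signal is per-feature fluorescence intensity in arbitrary units.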

Sequence	binding signal
TCGTCGACTACGTGTTGGTGTTTCATGCCGCCAAGTCGACCGGAGTCACCTAGTGCAG	5250 fluorescence intensity (a.u.)
TTTGCCCATTTTATTCCCTTGCGTCATCCATTTACTGCTTCGGAGTCACCTAGTGCAG	13800 fluorescence intensity (a.u.)
GGGCTGGGGAAAATGATCGACTACTTTTAACCATTTCAGTCGGAGTCACCTAGTGCAG	3420 fluorescence intensity (a.u.)
CATCCACGTGGTGCCGCACCTAACCAGCGTAGCAGTTGCTCGGAGTCACCTAGTGCAG	5710 fluorescence intensity (a.u.)
TTTAATTCAAATGCCAGCTAAGCGCTACGTCAACCCTACACGGAGTCACCTAGTGCAG	15500 fluorescence intensity (a.u.)
CCCTTACACCGCCCTGTGAACAGTCACTGACAATCCTGGCCGGAGTCACCTAGTGCAG	4330 fluorescence intensity (a.u.)
TGGGCGAGGAAGATATGAGTGTGAAAGGATGGAGGGCCCACGGAGTCACCTAGTGCAG	32900 fluorescence intensity (a.u.)
GTTAATTAATACTCTCCGTTTCATATTATAAGGCGTTTGACGGAGTCACCTAGTGCAG	26400 fluorescence intensity (a.u.)
TGTTCATAAAAGTAAATGTGCGTGCGTGATTGTATTGTATCGGAGTCACCTAGTGCAG	12500 fluorescence intensity (a.u.)
ATCATAGTATGCCGTACGGCCTGGACCTTCTGTCACGTGGCGGAGTCACCTAGTGCAG	5660 fluorescence intensity (a.u.)
CCCGTGACGTGTCGGCATCGGAGGGCCCCTCGTCGGGGTCCGGAGTCACCTAGTGCAG	10200 fluorescence intensity (a.u.)
TCAATCTGGCGGGGTTTATTTGTGACCCTCGATCGGTCAACGGAGTCACCTAGTGCAG	4060 fluorescence intensity (a.u.)
TATGGGGCCGTGATATTCAATGTGATGTGCATACAGCATGCGGAGTCACCTAGTGCAG	3720 fluorescence intensity (a.u.)
AGTATGAAAGACCTGAGGATGACCCGGATTATATTCCTATCGGAGTCACCTAGTGCAG	3320 fluorescence intensity (a.u.)
CCCCTCCCCATCGTCAGCATCTTTCTTTCTCTTCCCATCCCGGAGTCACCTAGTGCAG	6610 fluorescence intensity (a.u.)
ATAAAATTTTATGATATATAGATAATAATTTTACTTGCAACGGAGTCACCTAGTGCAG	4550 fluorescence intensity (a.u.)
GTGGTGCTACAGTAAATATTTGCTAATGATAGATTAATTACGGAGTCACCTAGTGCAG	7300 fluorescence intensity (a.u.)
ACATGATTTGTGCTCCATGACCTCTTTCTTCTATTATCTACGGAGTCACCTAGTGCAG	7980 fluorescence intensity (a.u.)
GCCACCCTCAGCCACTGGCCATCCGTGGGCCCCACCATCCCGGAGTCACCTAGTGCAG	22500 fluorescence intensity (a.u.)
GCTTCTGCTGTGGCTGTGCTGAGCTTTCACAGTCACAGCCCGGAGTCACCTAGTGCAG	3550 fluorescence intensity (a.u.)
TAATTGGGGTGATGTGGCTAATTCTCAAAGCAGTTTTATACGGAGTCACCTAGTGCAG	5820 fluorescence intensity (a.u.)
ATGCAAAAGATATATAGGCTTGTTTTACTGAAGGTGGCTTCGGAGTCACCTAGTGCAG	39100 fluorescence intensity (a.u.)

Sequence	binding signal
CTGCGCGTAGAAGTGACGCAAGAAGGCAGCGGGCCCACTACGGAGTCACCTAGTGCAG	3230 fluorescence intensity (a.u.)
GGCAGGACGGCAGGAGGCCTGTTCGCTTGAGGTGTCTAGCCGGAGTCACCTAGTGCAG	39800 fluorescence intensity (a.u.)
CTCTCCTACAATAGGATGGACTATGTGACGTAGCACAATGCGGAGTCACCTAGTGCAG	7860 fluorescence intensity (a.u.)
CGCCAGCCACCTCCGGCGCCGTTCGCCAGCCACCACGCGCCGGAGTCACCTAGTGCAG	37900 fluorescence intensity (a.u.)
AATAAGTAAGGTGGTTTTAAAATTTGGGGAGAGCTAACAGCGGAGTCACCTAGTGCAG	39100 fluorescence intensity (a.u.)
TTCATAGAGAGGGCCGGCAACGGCCTAGGCACGCTGGTGTCGGAGTCACCTAGTGCAG	34700 fluorescence intensity (a.u.)
TTAACTCGGTCTTCATCCTGTGTGACGCCTACGATACAACCGGAGTCACCTAGTGCAG	4380 fluorescence intensity (a.u.)
TCATCATCATCATCATTATTAAAGTAAATTTCAGAAAACTCGGAGTCACCTAGTGCAG	21600 fluorescence intensity (a.u.)
TGAAAATTTGTACACGTAAGTAATAGATGGTACCAATAGACGGAGTCACCTAGTGCAG	5890 fluorescence intensity (a.u.)
CCATCTTCATCTCCATATCTTCTCCTCCTCGCGTCGGCAGCGGAGTCACCTAGTGCAG	3270 fluorescence intensity (a.u.)
GTAGAAGACCGGCGGAAAGTGTGAGGAGGGTGACAAGGGGCGGAGTCACCTAGTGCAG	3420 fluorescence intensity (a.u.)
TGATTGCAACAGGTGGGCTGGTTTTGCGTCATTTGACCAGCGGAGTCACCTAGTGCAG	51900 fluorescence intensity (a.u.)
GCTATATTAAACATTTGCTAATGACAAATTAATTAGCTTACGGAGTCACCTAGTGCAG	14700 fluorescence intensity (a.u.)
CGCCGGCACAGCGACATAGCTGACGTCGACGATGCTCACTCGGAGTCACCTAGTGCAG	5350 fluorescence intensity (a.u.)
CAAATATATTATCAAAATATATTCAATGCTAAATTTAATGCGGAGTCACCTAGTGCAG	5300 fluorescence intensity (a.u.)
CAGCCATCCATCCCACCCACACGTCACCACCCGCGCATCCCGGAGTCACCTAGTGCAG	20500 fluorescence intensity (a.u.)
AATCGGTGTCGTTTTGCACGGCGTGTGCCACGTCAGCGTTCGGAGTCACCTAGTGCAG	52000 fluorescence intensity (a.u.)
AAGCACTCCAAACTGCAACGATTATATCAATAAAATAAAACGGAGTCACCTAGTGCAG	39000 fluorescence intensity (a.u.)
TTTGCCATTAGCGTACTCACCTAATCTAATCATCGGATTACGGAGTCACCTAGTGCAG	48900 fluorescence intensity (a.u.)
GGCCAGTTCTCTTCCACGTGGAGGCGGCCTCTCACAGCCGCGGAGTCACCTAGTGCAG	10300 fluorescence intensity (a.u.)
TTTTCGCTGAGGTGGCAGGTTAACTTGTCTGCTTTCGGCCCGGAGTCACCTAGTGCAG	39300 fluorescence intensity (a.u.)
ATTTAGTGCTAAATATGTAGTTTCATGATACATCATGTTACGGAGTCACCTAGTGCAG	3850 fluorescence intensity (a.u.)
